This note sets out measurements from PubChem BioAssay (Tox21).

Records with an inconclusive call do not appear. The source holds several records for some structures; these can differ, active in one and inactive in another. Activity calls are given as the source filed them. Unless noted, calls follow the shape of the full dose curve.

A short description of assay [1]: Nuclear factor erythroid 2-related factor 2/antioxidant responsive element (Nrf2/ARE) small molecule agonists: qHTS cell viability counter screen in human keratinocytes (AID 1919968; active = well fitted curve in the direction sought with a large enough effect in the repeat runs; an effect the other way counts as inactive or inconclusive; also: nearly all actives have a fitted effect of over 55% in size; also: potency is read from the fitted curve at half-maximal effect). The procedure, abridged: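 HaCaT ARE reporter line, 1,500 cells/well; 5 h settle, 37 C/5% CO2; cpd in DMSO pinned; 23 h exposure; CellTiter-Fluor, 1 h; fluorescence.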
Assay [2] in a line: Nuclear factor erythroid 2-related factor 2/antioxidant responsive element (Nrf2/ARE) small molecule agonists: luciferase reporter gene qHTS assay in human keratinocytes (AID 1919969). Also: nearly all actives have a fitted effect of over 35% in size. Also: potency is read from the fitted curve at half-maximal effect.
Assay [3] addresses Gonadotropin-releasing hormone receptor (Homo sapiens) (UniProt P30968). The assay is described as follows: Human gonadotropin-releasing hormone receptor (GnRHR) small molecule agonists, calcium flux assay in GnRHR-HEK293 cells (AID 1920063). Also: nearly all actives have a fitted effect of over 35% in size. The procedure, abridged:
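GnRHR-HEK293, 1500 cells/well, 18 h 37 C/5% CO2; Ca dye 1 h 37 C; cpd pinned (DMSO), agonist mode; kinetic FL 480/540, 3 min, 1 s reads; 15 conc, n=3.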

In assay [4] the target is KiSS-1 receptor (Homo sapiens) (UniProt Q969F8). The assay is described as follows: Human kisspeptin (KISS1R) small molecule agonists, calcium flux assay in KISS1R-HEK293 cells (AID 1920064; active = well fitted curve in the direction sought with a large enough effect in the repeat runs; an effect the other way counts as inactive or inconclusive). The method in brief: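 Stable human KISS1R HEK293 line; 18 h plating, 37 C/5% CO2; calcium dye 1 h 37 C; compound pin transfer; kinetic fluorescence Ex/Em 480/540, 3 min.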
A short description of assay [5]: G protein-coupled receptor (GPCR) small molecule agonists, calcium flux assay: HEK293 wild type cell line counter screen (AID 1920065). The procedure, abridged:
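Kinetic fluorescence at Ex/Em 480/540, recorded every second over 3 min, served as the read-out after compound addition. Each compound was tested at 15 concentrations in triplicate on cells pre-loaded with calcium dye for 1 h.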

Assay [6] in a line: p53 small molecule agonists, cell-based qHTS assay with human liver microsomes (AID 1963577). The method in brief:
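Fluorescence of the beta-lactamase reporter in p53RE-bla cells, detected with LiveBLAzer substrate (2 h, room temperature, dark), served as the read-out after 16 h compound exposure at 37 C with human liver microsomes and NADPH, each 0.5 mg/mL final.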

The nature of assay [7]: p53 small molecule agonists, cell-based qHTS assay with rat liver microsomes (AID 1963578). The method in brief: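 Cells carrying a p53 response element–beta-lactamase reporter were plated and rested 5 h, then dosed with compound in DMSO plus rat liver microsomes and NADPH, each at 0.5 mg/mL final. After 16 h at 37 C, LiveBLAzer substrate was added for 2 h.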
A short description of assay [8]: p53 small molecule agonists, cell-based qHTS assay with human liver microsomes: qHTS cell viability counter screen (AID 1963579). Also: nearly all actives have a fitted effect of over 45% in size. The method in brief: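 Cytotoxicity counter screen: p53RE-bla, 4,000 cells/well; 5 h settle, 37 C/5% CO2; cpd + HLM 0.5 mg/mL + NADPH 0.5 mg/mL (final); 16 h, 37 C; CellTiter-Glo, 30 min RT, luminescence.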
The nature of assay [9]: p53 small molecule agonists, cell-based qHTS assay with rat liver microsomes: qHTS cell viability counter screen (AID 1963580). Also: nearly all actives have a fitted effect of over 45% in size. The procedure, abridged: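 Intracellular ATP, by CellTiter-Glo luminescence, defines viability. HCT-116 p53RE-bla cells, 4,000 per well, were compound-treated in the presence of rat liver microsomes and NADPH for 16 h at 37 C.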
Assay [10] in a line: p53 small molecule agonists, cell-based qHTS assay: qHTS cell viability counter screen (AID 1963581). Also: nearly all actives have a fitted effect of over 45% in size. The procedure, abridged: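 HCT-116 p53RE-bla cells, 4,000/well, plated 5 h before compound pin transfer; 16 h at 37 C; bla substrate 2 h RT; then CellTiter-Glo, 30 min RT, luminescence.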
A short description of assay [11]: p53 small molecule agonists, cell-based qHTS assay (AID 1963582; active = well fitted activation curve with a large enough effect in the signal ratio in the repeat runs, not every such curve was filed as active; the % refers to the signal ratio). The procedure, abridged: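 Reporter line: p53RE-bla. Pre-incubation 5 h, 37 C, 5% CO2; compound (DMSO, pin tool) 16 h, 37 C; B/G FRET substrate 2 h RT; fluorescence intensity read.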
Assay [12] deals with 5-hydroxytryptamine receptor 2A (Homo sapiens) (UniProt P28223). The assay is described as follows: 5-hydroxytryptamine receptor 2A (HTR2A) small molecule antagonists, cell-based qHTS assay (AID 1963586). Also: nearly all actives have a fitted effect of over 45% in size. Also: potency is read from the fitted curve at half-maximal effect. The procedure, abridged:
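Antagonist-mode intracellular calcium assay: DOI (4 nM) added after 5 min compound pre-incubation at room temperature to dye-loaded HTR2A-CHO cells. Fluorescence followed for 3 min, sampled every second.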

Assay [13] shares this target. The experiment in a line: 5-hydroxytryptamine receptor 2A (HTR2A) small molecule agonists, cell-based qHTS assay (AID 1963587). Also: nearly all actives have a fitted effect of over 30% in size. The procedure, abridged: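 Kinetic calcium-flux fluorescence (2 min, 1 sec intervals) after compound addition in agonist mode. HTR2A-CHO cells were cultured 18 h, then dye-loaded 1 h at 37 C.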
The target of assay [14] is Muscarinic acetylcholine receptor M1 (Homo sapiens) (UniProt P11229). The assay is described as follows: Cholinergic receptor muscarinic 1 (CHRM1) small molecule antagonists, cell-based qHTS assay (AID 1963588). Also: nearly all actives have a fitted effect of over 40% in size. The method in brief:
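CHRM1-CHO calcium-flux assay, antagonist mode. Cells were seeded 18 h, dye-loaded 1 h at 37 C and given compound for 5 min at RT, then acetylcholine was added at 50nM. FDSS fluorescence was read 3 min; 15 concentrations, three runs.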

Assay [15] has the same target. The experiment in a line: Cholinergic receptor muscarinic 1 (CHRM1) small molecule agonists, cell-based qHTS assay (AID 1963589). Also: nearly all actives have a fitted effect of over 35% in size. The method in brief:
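Human M1 in stable CHO line; 18 h plating, 1 h dye load 37 C; cpd added (agonist mode); Ca2+ fluorescence kinetic read, 1 s intervals; 15 conc, 3 runs.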

Assay [16] in a line: cAMP Responsive Elements (CRE) small molecule agonists, cell-based qHTS assay (AID 1963590). The procedure, abridged:
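HEK 293T CRE-bla, 2,000 cells/well, 18 h preincubation 37 C/5% CO2; cpds (DMSO) pinned, 3 h; LiveBLAzer B/G FRET substrate, 2 h RT.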

A short description of assay [17]: cAMP Responsive Elements (CRE) small molecule antagonists, cell-based qHTS assay (AID 1963591; active = well fitted inhibition curve with a large enough effect in the signal ratio in the repeat runs, not every such curve was filed as active; the % refers to the signal ratio). The procedure, abridged:
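Beta-lactamase reporter read by FRET substrate (LiveBLAzer B/G) after 2 h at room temperature. CRE-bla HEK293T cells had received compound plus 0.25 uM (final) NKH477 for 3 h at 37 °C.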

The target of assay [18] is D(2) dopamine receptor (Homo sapiens) (UniProt P14416). The experiment in a line: Dopamine D2 receptor (DRD2) small molecule agonists, cell-based qHTS assay (AID 1963594). Also: nearly all actives have a fitted effect of over 35% in size. The procedure, abridged: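 cAMP accumulation in DRD2-HEK293 cells measured by HTRF after 1 h detection; compounds added 10 min before NKH477 (200nM […]) forskolin-analogue stimulation, 30 min at room temperature, with Ro20-1724 present at 0.1 mM final.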

For assay [19] the target is unchanged. The assay is described as follows: Dopamine D2 receptor (DRD2) small molecule antagonists, cell-based qHTS assay (AID 1963595; active = well fitted inhibition curve with a large enough effect in the signal ratio in the repeat runs, with a control signal flat; the % refers to the signal ratio). The procedure, abridged: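 HEK293 cells stably expressing DRD2, preincubated with 0.1 mM Ro20-1724 and compounds 10 min, were stimulated with 200 nM NKH477 plus 12 nM quinpirole for 30 min at room temperature; cAMP measured by HTRF (665/620 nm).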

For assay [20], the target named is Beta-2 adrenergic receptor (Homo sapiens) (UniProt P07550). The experiment in a line: Adrenergic beta2 receptor (ADRB2) small molecule antagonists, cell-based qHTS assay (AID 1963592). Also: series mostly up to about 92 µM; nearly all actives have a fitted effect of over 50% in size. The procedure, abridged: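 Cells (CHO, stable ADRB2 overexpression) incubated 18-20hr at 37C; compounds added from DMSO; agonist mix (1nM isoproterenol, 100uM IBMX, 25uM Ro-20-1724) added; 0.5hr RT; d2-cAMP and anti-cAMP-cryptate added; 1hr RT; 665/615 nm read.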
Sequence of Beta-2 adrenergic receptor (Homo sapiens) (P07550 whole entry, looked up): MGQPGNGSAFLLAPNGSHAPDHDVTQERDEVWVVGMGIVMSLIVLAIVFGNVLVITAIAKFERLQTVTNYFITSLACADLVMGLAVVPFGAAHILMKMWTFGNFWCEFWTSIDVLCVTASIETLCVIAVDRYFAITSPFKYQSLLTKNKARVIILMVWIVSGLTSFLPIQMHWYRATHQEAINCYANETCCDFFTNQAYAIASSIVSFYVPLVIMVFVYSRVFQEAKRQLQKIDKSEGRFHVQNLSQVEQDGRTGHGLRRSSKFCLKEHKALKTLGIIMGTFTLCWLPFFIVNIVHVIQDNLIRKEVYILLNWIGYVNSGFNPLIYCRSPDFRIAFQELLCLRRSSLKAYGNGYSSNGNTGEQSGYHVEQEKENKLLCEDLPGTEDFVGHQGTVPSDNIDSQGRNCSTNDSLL

Sequence of 5-hydroxytryptamine receptor 2A (Homo sapiens) (P28223 whole entry, looked up): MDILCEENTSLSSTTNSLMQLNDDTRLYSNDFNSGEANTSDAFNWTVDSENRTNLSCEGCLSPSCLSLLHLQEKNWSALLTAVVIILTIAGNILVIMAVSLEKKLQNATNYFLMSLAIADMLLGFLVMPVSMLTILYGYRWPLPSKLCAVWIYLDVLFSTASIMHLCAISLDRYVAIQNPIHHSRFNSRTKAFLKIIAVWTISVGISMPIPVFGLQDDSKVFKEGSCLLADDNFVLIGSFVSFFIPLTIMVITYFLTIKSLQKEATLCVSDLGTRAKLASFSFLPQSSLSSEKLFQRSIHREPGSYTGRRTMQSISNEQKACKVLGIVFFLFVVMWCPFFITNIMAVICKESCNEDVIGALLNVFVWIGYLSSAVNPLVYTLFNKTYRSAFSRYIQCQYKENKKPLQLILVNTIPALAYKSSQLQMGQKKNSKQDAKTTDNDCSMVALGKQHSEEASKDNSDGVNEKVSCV
Sequence of KiSS-1 receptor (Homo sapiens) (Q969F8 whole entry, looked up): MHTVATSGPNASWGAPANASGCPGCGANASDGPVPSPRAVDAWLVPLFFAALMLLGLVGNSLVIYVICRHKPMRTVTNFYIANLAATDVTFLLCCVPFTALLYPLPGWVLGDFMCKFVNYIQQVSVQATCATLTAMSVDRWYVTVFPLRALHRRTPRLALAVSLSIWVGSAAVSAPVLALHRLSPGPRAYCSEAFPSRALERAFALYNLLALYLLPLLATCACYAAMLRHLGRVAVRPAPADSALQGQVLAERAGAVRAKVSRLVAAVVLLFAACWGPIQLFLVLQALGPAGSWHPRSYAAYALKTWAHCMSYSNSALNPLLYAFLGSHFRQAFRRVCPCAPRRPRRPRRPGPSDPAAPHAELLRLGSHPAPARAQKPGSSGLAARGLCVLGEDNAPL
Sequence of Gonadotropin-releasing hormone receptor (Homo sapiens) (P30968 whole entry, looked up): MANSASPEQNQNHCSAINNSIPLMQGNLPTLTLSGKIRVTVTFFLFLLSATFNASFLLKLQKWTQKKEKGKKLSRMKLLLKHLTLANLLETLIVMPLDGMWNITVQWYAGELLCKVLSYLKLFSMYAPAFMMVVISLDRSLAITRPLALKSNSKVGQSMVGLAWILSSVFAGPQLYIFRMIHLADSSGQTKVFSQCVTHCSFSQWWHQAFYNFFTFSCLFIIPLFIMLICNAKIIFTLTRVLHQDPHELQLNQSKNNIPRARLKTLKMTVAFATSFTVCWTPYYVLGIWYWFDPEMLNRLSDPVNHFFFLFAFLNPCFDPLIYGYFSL
Sequence of Muscarinic acetylcholine receptor M1 (Homo sapiens) (P11229 whole entry, looked up): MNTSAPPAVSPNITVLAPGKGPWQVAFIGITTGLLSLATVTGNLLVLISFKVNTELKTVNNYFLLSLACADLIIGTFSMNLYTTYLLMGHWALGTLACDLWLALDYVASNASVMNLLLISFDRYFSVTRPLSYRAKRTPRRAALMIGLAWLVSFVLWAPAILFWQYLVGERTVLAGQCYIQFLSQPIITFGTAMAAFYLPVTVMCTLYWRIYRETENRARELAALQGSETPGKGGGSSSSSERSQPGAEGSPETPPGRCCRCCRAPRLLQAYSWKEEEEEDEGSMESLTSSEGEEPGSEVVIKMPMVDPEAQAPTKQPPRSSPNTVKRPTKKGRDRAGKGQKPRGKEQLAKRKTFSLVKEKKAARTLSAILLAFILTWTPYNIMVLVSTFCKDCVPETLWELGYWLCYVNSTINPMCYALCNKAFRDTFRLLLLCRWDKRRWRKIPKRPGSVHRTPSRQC
Sequence of D(2) dopamine receptor (Homo sapiens) (P14416 whole entry, looked up): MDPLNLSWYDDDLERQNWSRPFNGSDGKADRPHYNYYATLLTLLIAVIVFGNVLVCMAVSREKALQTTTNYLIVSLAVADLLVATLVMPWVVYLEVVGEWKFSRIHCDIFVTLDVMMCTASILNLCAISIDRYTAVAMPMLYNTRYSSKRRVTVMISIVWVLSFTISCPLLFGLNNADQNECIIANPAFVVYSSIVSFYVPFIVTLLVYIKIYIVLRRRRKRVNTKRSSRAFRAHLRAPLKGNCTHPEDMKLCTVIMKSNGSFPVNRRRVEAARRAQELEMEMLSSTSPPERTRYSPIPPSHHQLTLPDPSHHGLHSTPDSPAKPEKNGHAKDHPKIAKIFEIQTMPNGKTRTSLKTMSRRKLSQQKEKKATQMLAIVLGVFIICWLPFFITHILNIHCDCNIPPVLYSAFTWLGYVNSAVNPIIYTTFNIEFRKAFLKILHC

Take `CC(C)CCCCCCOC(=O)c1ccccc1C(=O)OCCCCCCC(C)C`: the Potency result in [1], in [2], in assay [3], in assay [4], in assay [5] and in assay [6] was “inactive” each time. In addition, the Potency entry in [7], in assay [8], in [9], in assay [10], in [11] and in [12] was “inactive” throughout. Besides, the Potency entry in assay [13], in [14], in [15], in assay [16], in assay [17] and in assay [18] was “inactive” each time. Further, the Potency result in assay [19] is “inactive”.
With `Nc1ccccc1C(=O)O`, the Potency result in assay [1], in [2], in assay [3], in assay [4], in [5] and in assay [6] was “inactive” each time. The Potency result in assay [7], in assay [8], in assay [9], in [10], in assay [11] and in assay [12] was “inactive” in each case. Further, the Potency result in assay [13], in assay [14], in assay [15], in assay [16], in assay [17] and in assay [18] was “inactive” in each case. In assay [19], the Potency entry is “inactive”.
As to `COc1cc(OC)nc(Oc2cccc(Oc3nc(OC)cc(OC)n3)c2C(=O)O)n1`, the Potency entry in assay [1], in [2], in [3], in assay [4], in assay [5] and in assay [6] was “inactive” throughout. Further, the Potency entry in [7], in assay [8], in assay [9], in assay [10], in assay [11] and in assay [12] was “inactive” in each case. The Potency entry in assay [13], in [14], in assay [15], in assay [17], in assay [20] and in assay [18] was “inactive” in each case. In addition, in assay [19], the Potency entry is “inactive”.
In the case of `CCOC(=O)N(C)N=O`, the Potency result in assay [1], in [2], in assay [3], in assay [4], in [5] and in assay [6] was “inactive” throughout. The Potency result in [7], in assay [8], in assay [9], in assay [10], in assay [11] and in [12] was “inactive” each time. The Potency entry in [13], in assay [14], in assay [15], in assay [17], in assay [20] and in assay [18] was “inactive” in each case. Also, the Potency result in assay [19] was “inactive”.
Take `C(=NC1CCCCC1)=NC1CCCCC1`: the values for the Potency in assay [1] and in assay [2] were 54.8 µM (active) and 30.6 µM (active), respectively. Besides, the Potency result in assay [3], in assay [4], in assay [5], in assay [6], in assay [7] and in assay [8] was “inactive” in each case. The Potency result in assay [9], in assay [10], in assay [11], in [12], in assay [13] and in assay [14] was “inactive” each time. Besides, the Potency entry in assay [15], in assay [17], in [20], in assay [18] and in [19] was “inactive” each time.
`COc1ccc(O)c(C(C)(C)C)c1`: the Potency result in assay [1], in [3], in [4], in assay [5], in assay [6] and in assay [7] was “inactive” each time. For the same compound, the Potency entry in assay [8], in assay [9], in [10], in assay [11], in [13] and in assay [14] was “inactive” each time. In addition, the Potency entry in assay [15], in [17], in assay [20], in [18] and in [19] was “inactive” throughout. For the same compound, the Potency in [2] is 68.7 µM (active); in [12], 23.7 µM (active) and inactive.
On to `Cc1cc(O)ccc1Cl`, for which the Potency result in assay [1], in [2], in assay [3], in assay [4], in [5] and in [6] was “inactive” throughout. In addition, the Potency result in assay [7], in assay [8], in [9], in assay [10], in [11] and in assay [12] was “inactive” throughout. Also, the Potency result in assay [13], in assay [14], in assay [15], in assay [16], in [20] and in [18] was “inactive” in each case. Further, in assay [19], the Potency entry is “inactive”.
